Compound activity as filed in PubChem BioAssay.
In the library only some 20% were active in any assay of this set; here they are far more common.
HCMV inh – qHTS Assay for inhibitors of the human cytomegalovirus (HCMV); HFF cells, HCMV-luciferase reporter, 72 h; active compounds read low; activity change, negative = inhibition, % at 57.5 µM; hit rate 4.5% among 410,000; in the data active = activity change below about -60%; inconclusive = no clear call, values can overlap the other calls; inactive = above about -39%; also: % is scaled to controls: 0 for no effect and ±100 for the full control effect
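Screen run at 2 compound doses on HFFs infected with reporter HCMV, MOI 1 PFU/cell. Luciferase activity from cell lysates at 72 h post infection gave inhibition relative to buffer-only and Salinomycin wells.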
Cycloheximide cs – Cycloheximide Counterscreen for Small Molecule Inhibitors of Shiga Toxin. max response, %. hit rate 12% among 300,000. cell reporter, cycloheximide protein synthesis inhibition counterscreen; in the data active = max response mostly above about 13%, no sharp cut-off; inactive = mostly below about 14%; also: read at 38.3 µM for the half of the compounds with a filed dose; 0% is about no effect
Pf growth 48h – Primary qHTS for delayed death inhibitors of the malarial parasite plastid, 48 hour incubation; P. falciparum luciferase growth in erythrocytes, 48 h; hit rate 5.9% among 310,000; Potency, µM (series often up to 28.7 µM), for the others: top-dose activity change, negative = inhibition, most hits filed as inhibitors; also: potency is read from the fitted curve at half-maximal effect; % is scaled to controls: 0 for no effect and ±100 for the full control effect
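Here the parasites carry a stable luciferase gene and grow inside erythrocytes in Albumax-based RPMI medium with compound for one erythrocytic cycle. Activity is scored as loss of luminescent signal.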
Shiga toxin inh – A qHTS for Small Molecule Inhibitors of Shiga Toxin; Vero cells, Shiga toxin protein synthesis inhibition reporter; inhibition, % at 38.7 µM; hit rate 9.2% among 290,000; AID 2315, 2010; in the data active = inhibition mostly above about 28%, no sharp cut-off; inactive = mostly below about 43%; also: 0% is about no effect
Pf growth 96h – Primary qHTS for delayed death inhibitors of the malarial parasite plastid, 96 hour incubation | Potency, µM (doses to about 28.7 µM), without a hit: top-dose activity change, negative = inhibition, hits mostly inhibitors | P. falciparum luciferase reporter growth, 96 h | hit rate 6.9% among 320,000; also: potency is read from the fitted curve at half-maximal effect; % is scaled to controls: 0 for no effect and ±100 for the full control effect
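Delayed-death screen, second-generation endpoint: infected erythrocytes, 2% hematocrit, 0.05% parasitemia final; 96 hours at 37 C, 5% CO2; luciferase detection reagent; luminescence decrease equals reduced growth.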
The depositor's hits bear a star; ? = inconclusive; . = no result shown. Unless noted, calls follow the shape of the dose curve; as a rule, active = well fitted inhibition curve with a large enough effect; inconclusive = small, poorly fitted or top-dose-only effect, or another doubt; inactive = no such curve, though single readings can be large or run the other way.

SMILES | HCMV inh | Cycloheximide cs | Pf growth 48h | Shiga toxin inh | Pf growth 96h
CCCCN(CC)CCNC(=O)c1ccc2c(Cl)c3c(nc2c1)CCC3 | -35 | 6 | ? | 20 | ?
O=c1oc(-c2ccc(Br)cc2)nc2ccccc12 | 132 | 26* | 3% | . | 5.9µM*
O=C(NCC(=O)N1CCN(S(=O)(=O)c2cccs2)CC1)c1ccc(Cl)cc1 | 18 | -6 | -25% | 23 | ?
CN(c1ccccc1)S(=O)(=O)c1ccc(C(=O)NNC(=O)c2ccccc2F)cc1 | -6 | . | 11% | . | ?
Cc1ccc(CCNC(=O)CS(=O)Cc2nc(-c3ccccc3Cl)oc2C)cc1 (centres undefined) | -10 | -2 | 32% | -11 | ?
NC(=S)N/N=C/c1ccc(-c2cccc([N+](=O)[O-])c2)o1 | -19 | 14* | ? | 34 | ?
O=C(NCCCN1CCCC1)c1ccc2c(Cl)c3c(nc2c1)CCCC3 | -73* | 5 | -5% | -5 | -17%
CCN(CCCNC(=O)c1cc2cc3cc(OC)ccc3nc2s1)c1cccc(C)c1 | 11 | . | . | . | .
CCOc1ccc(CCNc2ccc3nnc(-c4ccccc4)n3n2)cc1OCC | 105 | -3 | ? | -19 | 4.7µM*
CCOC(=O)CC1CCCCN1C(=O)c1ccc2oc(CCc3ccccc3)nc2c1 (centres undefined) | -35 | 17* | -18% | 34* | ?
Nc1nonc1-n1nnc(C(=O)N/N=C/c2cccc(O)c2)c1CN1CCCC1 | -24 | 11 | -2% | 10 | -8%
COc1cccc(C(=O)/C=C/c2ccc(N3CCCCC3)c([N+](=O)[O-])c2)c1 | -4 | 29* | ? | 60* | -77%
CN(C)CCNC(=O)c1cc2sc3ccccc3c2s1 | 33 | 40* | ? | 85* | ?
COc1ccc(-c2nc3cnc(Nc4ccccn4)cc3n2C)cc1OC | -10 | . | . | . | .
CC(C)c1ccc(NC(=O)c2ccc3c(c2)CCCN3S(C)(=O)=O)cc1 | -74* | . | . | . | .
CN(C)CCC(=O)N1c2ccccc2Sc2ccc(C(F)(F)F)cc21 | -5 | -3 | 29% | -10 | 0%
CCOc1ccc(CNC(=O)c2ccc(NC(=O)c3nsc4ccccc34)cc2)cc1 | 93 | . | . | . | .
CC(N)[C@H](O)c1ccc(O)c(O)c1 (some centres undefined) | . | -6 | . | -14 | .
CC(=O)N1N=C(c2ccc(Cl)cc2)CC1c1ccco1 (centres undefined) | 48 | 7 | 15% | -7 | -5%
CCN(CC)CCNCc1nc2ccccc2c(=O)n1-c1ccc(F)cc1 | -7 | -4 | 13% | -6 | 75%
N#Cc1cc(Sc2ccccn2)c([N+](=O)[O-])cc1C#N | -34 | 8 | 3.7µM* | -10 | 69%
CC(=O)n1nc(-c2ccco2)nc1SCc1ccccc1 | . | 19* | 23% | 36 | ?
O=C(NCC1(c2ccccc2)CCCC1)c1ccco1 | 7 | 4 | -15% | -15 | 35%
CC1(C)Cc2nc3sc4c(=O)n(CC(=O)NCc5ccco5)cnc4c3cc2CO1 | 75 | 26* | 46% | 69* | 0%
CC(=O)c1ccc(N2CCCCCC2)c(F)c1 | 60 | 13 | 23% | 29 | ?
SMILES | HCMV inh | Cycloheximide cs | Pf growth 48h | Shiga toxin inh | Pf growth 96h
O=C(Oc1ccnc2cc(Cl)ccc12)N1CCOCC1 | -76* | 4 | ? | 6 | ?
Cc1cc2cc(CN(C(=O)C3CC3)C3CCCC3)c3nnnn3c2cc1C | -22 | -2 | . | -26 | .
Cc1ccc(C)c(NC(=O)CCN2C(=O)[C@@H]3Cc4ccccc4CN3C2=O)c1 | ? | -3 | -11% | -4 | -29%
O=C1/C(=C/c2ccc(F)cc2)Oc2cc(OC(=O)N3CCOCC3)ccc21 | 31 | -2 | ? | 39 | 23%
COC(=O)C1C(O)C(C)C(O)C(C)(O)/C=C\C=C(/C)C(=O)Nc2c(C)c(OC(C)=O)c3c(c2O)C(=O)C(C)=C2OCOC(=C23)/C(C)=C/C(C)(O)C(O)C(C)C1O (centres undefined) | 34 | 1 | 2.9µM* | 2 | ?
Cc1ccc2oc(=O)n(CC(=O)OC(C)C)c2c1 | 3 | -2 | 0% | -7 | 10µM*
N/C(=N\OC(=O)c1cccc(Cl)c1)c1cccnc1 | 98 | 47* | -19% | 99* | -16%
COc1cc(NC(=O)COC(=O)CNC(=O)C2CCCCC2)cc(OC)c1 | 12 | . | 23% | . | 18%
